# Screening results from PubChem.
# In the library only some 9.3% were active in any assay of this set; here they are far more common.
# HCMV antiviral: qHTS Assay for inhibitors of the human cytomegalovirus (HCMV) | 410,000 tested, 4.5% active | activity change, negative = inhibition, % at 57.5 µM | AID 1259415, 2018 | HFF cells, HCMV-luciferase reporter, 72 h; active compounds read low; in the data active = activity change below about -60%; inconclusive = no clear call, values can overlap the other calls; inactive = above about -39%
#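 Steps: HFFs plated, 16 h 37C; compounds added; HCMV-luciferase added to MOI 1 PFU/cell; 72 h 37C; OneGlo reagent, 5 min room temperature; luminescence read, normalized to controls.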
# HCV inh: qHTS Assay for Inhibitors of Hepatitis C Virus (HCV); Huh7.5.1 HCVcc-Cre infection, luciferase reporter, 44 h; Potency, µM (top dose mostly 41.8 µM), without a hit: at the top dose activity change, negative = inhibition, hits mostly inhibitors; 340,000 tested, 3.4% active; AID 651820, 2012; note: potency is the fitted concentration of half-maximal effect
#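 Luciferase read-out (15 sec integration) after a 15 min room-temperature substrate step quantifies HCVcc-Cre infection. Cells, 1,000 per well, had compound added 4 h post-plating, then virus at ~0.5 moi, and were cultured 44 h.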
# Vaccinia mCherry: qHTS for Stage-Specific Inhibitors of Vaccinia Orthopoxvirus: mCherry Reporter Primary qHTS. Vaccinia virus mCherry reporter infection, fluorescence. 310,000 tested, 0.63% active. Potency, µM (doses to about 36.5 µM), for inactives: top-dose activity change, negative = inhibition, actives largely listed as inhibitors; calls by dose curve; tested in A549 cells; note: potency is the fitted concentration of half-maximal effect; nearly all actives have a fitted effect of over 35% in size
# Vaccinia Venus: qHTS for Stage-Specific Inhibitors of Vaccinia Orthopoxvirus: Venus Reporter Primary qHTS; Potency, µM (series often up to 36.5 µM), for the others: top-dose activity change, negative = inhibition, hits mostly inhibitors; Vaccinia virus Venus reporter expression, fluorescence; 330,000 tested, 0.46% active; calls by dose curve; tested in A549 cells; note: potency is the fitted concentration of half-maximal effect; nearly all actives have a fitted effect of over 30% in size
# FMDV antiviral: High Throughput Screening for Foot and Mouth Disease Virus Antivirals; AID 1159524, 2015; FMDV antiviral cell-based qHTS; Potency, µM (top dose mostly 57.9 µM), inactives show at the highest dose activity change, negative = inhibition, hits mostly inhibitors; 410,000 tested, 1.2% active; calls by dose curve; tested in HEK293T cells; note: read-out not given here; potency is the fitted concentration of half-maximal effect; nearly all actives have a fitted effect of over 45% in size
# Sm TGR block: qHTS Assay for the Inhibitors of Schistosoma Mansoni Peroxiredoxins; Schistosoma mansoni thioredoxin glutathione reductase (TGR), Q962Y6; purified TGR, DTNB reduction, TNB absorbance 405 nm; Potency, µM (doses to about 114 µM), without a hit: top-dose activity change, negative = inhibition, hits mostly inhibitors; 360,000 tested, 3% active; note: potency is the fitted concentration of half-maximal effect; nearly all actives have a fitted effect of over 60% in size
#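 TGR 20 nM + NADPH 100 uM (dispensed conc.), cpd preinc 15 min RT; start with NADPH (500 uM addition) then DTNB (15 mM addition). Kinetic TNB absorbance, 405 nm filter. Four-parameter Hill fit across titration.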
# * = called active by the depositor; i = inactive; ? = inconclusive; · = no result shown; + = active, no number; ! = not confirmed by another sample; [ ] = dose if it differs, or a comment. Unless noted, calls come from the whole dose curve; as a rule, active = well fitted curve in the direction sought with a large enough effect; inconclusive = small, poorly fitted or top-dose-only effect, or another doubt; inactive = no such curve, though single readings can be large; an effect the other way counts as inactive or inconclusive. % is set by controls: 0 for no effect and ±100 for the full control effect.
SMILES,HCMV antiviral,HCV inh,Vaccinia mCherry,Vaccinia Venus,FMDV antiviral,Sm TGR block
COCCCN(C(=O)c1ccccc1)c1nc(-c2ccc(OC)cc2)cs1,-21,13µM*,·,·,-18%,-5%
O=c1cc(CN2CCN(Cc3ccccc3)CC2)c2cc3c(cc2o1)CCC3,16,?,-15%,3%,-21%,35µM*
COc1ccc(-n2c(NCCN(C)C)nc3sc4c(c3c2=O)CCCCC4)cc1,-107*,?,i,-23%,-29%,-10%
FC(F)(F)c1nc2ccccc2n2c(-c3ccc(Cl)cc3)nnc12,-106*,5%,·,?,?,5%
CCOc1ccccc1CNC(=O)C1CCCN(c2nc3ccccc3o2)C1 (centres undefined),·,·,·,·,·,5%
COc1ccc(NC(=O)c2c(NCc3cccc(OC)c3)sc3c2CCCC3)cc1,?,·,-23%,-13%,32%,-33%
Cc1cccc(S(=O)(=O)N(C)C[C@@H]2OCc3cn(nn3)CCCC(=O)N([C@@H](C)CO)C[C@H]2C)c1,-7,·,i,2%,-21%,·
CC(C)(C)C(=O)Nc1ccc(S(=O)(=O)c2ccc(NC(=O)C(C)(C)C)cc2)cc1,23,-3%,-7%,-16%,·,2%
O=C(Oc1ccc(C(=S)N2CCOCC2)cc1Br)c1cc(Cl)ccc1Cl,23,18%,·,·,-29%,-22%
O=C(N/N=C/c1c(O)ccc2ccccc12)c1ccc(CO)nc1,-99*,11µM*,?,-20%,-11%,-20%
CC(C)(C)N(NC(=O)c1ccccc1)C(=O)c1ccc(C(=O)N(NC(=O)c2ccccc2)C(C)(C)C)cc1,-60*,3%,?,-17%,-23%,-1%
COc1ccc(CCn2c(C)cc(C(=O)CSc3nnc(N)s3)c2C)cc1,·,-27%,-28%,-28%,28µM*,-13%
CC(=O)N1CCOc2cc(S(=O)(=O)Nc3c(C)cccc3C(C)C)c(Cl)cc21,7,·,-21%,-14%,30%,79µM*
Cc1cc(C(=O)N/N=C/c2ccc(N(C)C)o2)cs1,11,14%,·,·,-16%,?
Cc1ccc(C(=O)OCCN(C)Cc2ccccc2)cc1,9,9%,·,·,9%,2%
CCCCCCC(=O)N1C/C=C\C(c2ccc(OC)cc2)N(Cc2ccc(F)cc2)C(=O)[C@H]1Cc1ccccc1 (some centres undefined),-93*,-20%[8.37 µM],-9%,?,?,-29%
O=[N+]([O-])c1ccc(NN=C(Oc2ccccc2)c2ccc([N+](=O)[O-])cc2)cc1,-70*,·,-7%,-16%,-12%,·
Cc1nc2cc(F)ccc2n1C1CCN(C(=O)c2ccc(F)cc2F)CC1,-5,?,i,-24%,-26%,12%
NC(=O)c1csc(C2OC(CO)C(O)C2O)n1 (centres undefined),-21,·,-5%,-6%,-23%,·
CN1CCN(C(=O)CCN2C(=O)/C(=C\c3ccc(Cl)cc3Cl)SC2=S)CC1,-18,0%,9%,149%,35µM*,-13%
CCOc1ccccc1NC(=O)CSc1nc(-c2cccs2)cc(C(F)(F)F)n1,-2,·,-22%,-19%,-12%,1%
CCCCN=Cc1c(C)[nH]n(-c2ccccc2)c1=S,?,-4%,·,·,28%,0%
CCCN(CCC)c1nc(Cl)nc(NCCN2CCOCC2)n1,-14,14µM*,i,-14%,?,5%
O=C(Cn1c(=O)n(Cc2ccco2)c(=O)c2sc3ccccc3c21)Nc1ccc(F)cc1F,-74*,·,-11%,-8%,-23%,6%
CCCC(=O)Nc1cc(C)c(NC(=O)c2ccccn2)cn1,39,-3%,-9%,8%,44%,3%
SMILES,HCMV antiviral,HCV inh,Vaccinia mCherry,Vaccinia Venus,FMDV antiviral,Sm TGR block
CC(=O)c1ccc2c(c1)C1C=CCC1C(c1ccncc1)N2 (centres undefined),14,-20%,-22%,-6%,12%,?
COc1cc(/C=C2\SC(=S)N(CCC(=O)Nc3ccccc3)C2=O)cc(OC)c1OC,-18,-19%,0%,-2%,-29%,3%
CCCc1c(C)nc(N2CCN(c3cccc(OC)c3)CC2)[nH]c1=O,-13,-9%,i,-5%,-30%,-21%
CC(C)(O)/C=C/C(=O)C(C)(O)C1C(O)CC2(C)C3CC=C4C(C=C(O)C(=O)C4(C)C)C3(C)C(=O)CC12C (centres undefined),-97*,?,7.9µM*,28µM*,-5%,·
COCOc1cc(O)c2c(=O)c(OCOC)c(-c3ccc(OCOC)c(OCOC)c3)oc2c1,-71*,-39%,-4%,-10%,-24%,·
Cc1cc(C(O)c2ncc(-c3ccc(Oc4ccccc4)cc3)[nH]2)ccc1F (centres undefined),-8,·,?,-24%,-1%,·
O=[N+]([O-])c1ccc(-c2csc(Nc3ccccc3)n2)cc1,·,·,-22%,-24%,·,·
O=S(=O)(NCCN1CCOCC1)c1ccc(Cl)s1,-40,9%,i,-3%,8%,6%
CC(=O)Nc1ccc(NC2=C/C(=N/S(=O)(=O)c3cccs3)c3ccccc3C2=O)cc1,-101*,?,?,11µM*,?,-34%
O=C(N/N=C/c1c(O)n(-c2ccccc2)c(=O)[nH]c1=O)c1ccncc1,16,30%,-13%,-4%,-8%,40µM*
Cc1ccc(-c2nn(-c3ccccc3)cc2/C=N/NC(=O)c2ccc(Br)o2)cc1,22,-11%,·,-15%,28µM*,12%
CCOC(=O)C(N)CSC1CC(=O)N(c2ccc(C(=O)OC)cc2)C1=O (centres undefined),1,-11%,·,2%,-8%,?
Cc1cc(C)c(NC(=O)CS(=O)CC(=O)N2CCN(c3cccc(C)c3C)CC2)c(C)c1 (centres undefined),-6,?,-11%,-17%,-10%,-9%
O=C(Nc1nc2ccc(F)cc2s1)C1CCN(S(=O)(=O)c2cc([N+](=O)[O-])ccc2Cl)CC1,-6,32µM*,?,?,20µM*,?
c1csc(-c2nc(N3CCCCC3)no2)c1,1,-13%,i,-8%,24%,0%
CC(C)OCc1cc(CN2CCN(c3cccc(C(F)(F)F)c3)CC2)c(O)c2ncccc12,-98*,·,4µM*,-27%[7.34 µM],-25%,-2%
